Screening data deposited in PubChem by National Center for Advancing Translational Sciences (NCATS).
Hits are enriched below; roughly 11% of the tested compounds scored in any of these assays.
RORg inh: blocks mouse ROR gamma transcriptional activity | Drosophila S2 Gal4-RORgamma UAS-luciferase reporter, 20 h | P51450 | AID 2551 | Potency, µM (top dose mostly 53.6 µM), inactives show at the highest dose activity change, negative = inhibition, most hits filed as inhibitors | 310,000 tested, 5.4% active; further: potency means the concentration at half of the fitted maximal effect; on the % scale 0 is the no-effect control and ±100 the full control effect; nearly all actives have a fitted effect of over 60% in size
Target sequence (P51450 whole entry, looked up, the tested form may be a part): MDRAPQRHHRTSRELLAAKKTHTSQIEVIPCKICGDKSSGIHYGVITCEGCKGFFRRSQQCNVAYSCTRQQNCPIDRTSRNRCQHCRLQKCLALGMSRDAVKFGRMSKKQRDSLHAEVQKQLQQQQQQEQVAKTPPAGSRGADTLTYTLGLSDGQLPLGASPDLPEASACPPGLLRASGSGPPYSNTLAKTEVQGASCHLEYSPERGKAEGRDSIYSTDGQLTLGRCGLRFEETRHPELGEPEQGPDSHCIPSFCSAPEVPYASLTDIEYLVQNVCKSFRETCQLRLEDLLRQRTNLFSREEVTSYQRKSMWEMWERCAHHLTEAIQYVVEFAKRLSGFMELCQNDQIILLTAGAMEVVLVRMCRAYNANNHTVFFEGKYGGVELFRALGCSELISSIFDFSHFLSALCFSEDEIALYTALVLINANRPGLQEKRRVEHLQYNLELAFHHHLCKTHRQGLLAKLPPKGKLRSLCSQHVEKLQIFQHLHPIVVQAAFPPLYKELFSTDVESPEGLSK
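Drosophila Schneider cells stably carrying a metallothionein-driven Gal4 DBD–ROR gamma fusion and a UAS-Photinus luciferase reporter were exposed to compound for 1 hr, then induced with copper sulfate (700 uM final) for 20 hr at ambient temperature before luminescence reading.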
SW480 rereplic: inducers of DNA re-replication in SW480 colon cancer cells | Potency, µM (highest dose often 46.1 µM), inactives show at the highest dose re-replication activation, usual class: activators | SW480 DNA re-replication, Hoechst DNA content imaging, 48 h | 340,000 tested, 1.8% active; further: potency means the concentration at half of the fitted maximal effect; % of control where 0% means no effect; nearly all actives have a fitted effect of over 55% in size
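Per well, 250 cells were exposed to pinned compound for 48 hr. Nuclear DNA was visualised with Hoechst (40 min, 37 C) and total object intensity recorded by fluorescence scanning.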
IL-1B inflam inh: inhibitors of inflammasome signaling (IL-1 beta secretion). THP-1 LPS/ATP IL-1B secretion, AlphaLISA, 16 h; active compounds read low. activity change, % at 57.5 µM. 360,000 tested, 4.7% active; in the data active means activity change below about -50%; inconclusive means mostly about -30% to -49%; further: on the % scale 0 is the no-effect control and ±100 the full control effect
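THP-1 cells pretreated 1 hr with compounds (up to 57.5 uM final), then stimulated with LPS (250 ng/mL final) plus ATP (1.25 mM final); secreted IL-1B measured by AlphaLISA after 16 hr, decreased signal indicating inhibition.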
VP16 counter: counter-screen for ROR gamma inhibitors: Gal4-VP16 reporter | Drosophila S2 Gal4-VP16 UAS-luciferase, luminescence, 20 h | Potency, µM (series often up to 53.6 µM), for the others: top-dose activity, negative = inhibition, actives largely listed as inhibitors | 310,000 tested, 3.5% active;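 further: Gal4-VP16 expression switched on by copper sulfate through the metallothionein promoter; potency means the concentration at half of the fitted maximal effect; on the % scale 0 is the no-effect control and ±100 the full control effect; nearly all actives have a fitted effect of over 50% in size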
MCF10A rerep: induces DNA re-replication in MCF 10a normal breast cells. MCF 10A DNA re-replication, Hoechst nuclear intensity, 48 h. Potency, µM (titrated, usually from 46.1 µM), for inactives: at the highest dose activity, positive = re-replication, actives largely listed as activators. 350,000 tested, 2.9% active; further: potency means the concentration at half of the fitted maximal effect; % of control where 0% means no effect; nearly all actives have a fitted effect of over 50% in size
* = called active by the depositor; ? = inconclusive; nt = no result shown; ! = not active in a repeat. Unless noted, the call rests on the fitted dose curve; in most records, active means well fitted curve in the direction sought with a large enough effect; inconclusive means small, poorly fitted or top-dose-only effect, or another doubt; inactive means no such curve, though single readings can be large; an effect the other way counts as inactive or inconclusive.

SMILES	RORg inh	SW480 rereplic	IL-1B inflam inh	VP16 counter	MCF10A rerep
COc1ccc(/C=N/Nc2ncc(C(F)(F)F)cc2Cl)cc1OC	?	-0.7%	-12.3	3.55µM*	?
COc1cc(C(=S)N2CCCC2)cc(OC)c1OC	-22.0%	-19.9%	-0.8	-22.7%	3.66µM*
CC(C)(C)CC(C)(C)NC(=S)NC1CCN(Cc2ccccc2)CC1	14.1µM*	?	-104.1*	10µM*	?
COc1cc(/C=C/c2ccc3c(Br)cc(Br)c(O)c3n2)ccc1O	0.398µM*	?	25.0	0.316µM*	13µM*
Cn1nnnc1SCC(=O)Nc1ccc(Oc2ccc(Cl)cc2)cc1	44.8%	14.6µM*	-1.0	-4.0%	8.2µM*
CCCNC(=O)c1cc(C2CCCCN2C(=O)c2ccc3c(c2)CCO3)on1 (configuration not stated)	nt	nt	8.9	nt	nt
C=CCOc1c(Br)cc(CNn2c(C)n[nH]c2=S)cc1OCC	?	-7.0%	25.5	?	12.6%
COc1cnc(-c2ccccn2)nc1Oc1cccc(C(F)(F)F)c1	6.31µM*	nt	nt	11.2µM*	nt
CO[C@H]1/C=C/O[C@@]2(C)Oc3c(C)c(O)c4c(O)c(c(/C=N\N5CCN(C6CCCC6)CC5)c(O)c4c3C2=O)NC(=O)/C(C)=C\C=C\[C@H](C)[C@H](O)[C@@H](C)[C@@H](O)[C@@H](C)[C@H](OC(C)=O)[C@@H]1C	3.2%	?	nt	-19.3%	7.9%
Cc1ccn2cc(C(=O)Nc3ccccc3N3CCOCC3)nc2c1	6.2%	-4.3%	-9.0	-4.7%	-2.7%
Cc1cccc(NC(=O)COc2coc(CN3CCN(c4ccccc4)CC3)cc2=O)c1	nt	-2.8%	11.7	nt	3.8%
CCC(=O)NC(c1cccs1)c1cc(Cl)c2cccnc2c1O (configuration not stated)	23.3%	?	65.8	-8.8%	20.5%
CC(=O)c1cccc(NC(=O)Nc2ccc3c(c2)OCO3)c1	-41.4%	-9.3%	?	?	-3.4%
O=C(c1cccc(Cl)c1)C1CCCN(S(=O)(=O)c2ccccc2)C1 (configuration not stated)	-43.3%	-14.6%	19.9	0.0%	2.8%
CCCNC(=S)N1CCN(C(c2ccccc2)c2ccccc2)CC1	11.2µM*	-4.6%	-8.7	17.8µM*	8.0%
COc1ccc(CN2C(=NC(=O)c3ccccc3)SC3CS(=O)(=O)CC32)cc1OC (configuration not stated)	3.9%	-8.7%	-56.7*	-2.1%	1.2%
CN(Cc1ccc(OC(F)F)cc1)C(=O)c1cccc(S(=O)(=O)N2CCN(c3ccccc3)CC2)c1	nt	-5.1%	-62.4*	nt	-1.4%
Oc1ccc(NC(=S)N=Nc2c(O)[nH]c3ccc(Br)cc23)cc1	10µM*	?	-63.6*	?	?
NC(=O)c1ccccc1NCC(=O)c1ccc(F)cc1	7.9%	22.7%	39.5	8.0%	11.3%
CC1=C(C(=O)N(C(C)C)C(C)C)CC(CC(=O)NC2CC2)C(=O)N1CCCN1CCCC1=O (configuration not stated)	nt	nt	0.1	nt	nt
CCc1nc2ccc(C(=O)NCCCn3ccnc3)cn2c1N(CC)CCOC	nt	nt	22.2	nt	nt
O=C(NCCC1=CCCCC1)c1ccc(F)cc1	?	-3.8%	-20.1	11.2µM*	2.3%
COc1ccccc1CNC(=O)C1(C)CCN1C(=O)C1(c2ccccc2)CC1 (configuration not stated)	nt	nt	-25.7	nt	nt
COc1ccc(C(=O)OCC(=O)NCC2CCCCC2)cc1F	nt	19.4%	0.1	nt	8.2µM*
COc1ccc2c(c1)O[C@@H](c1ccc3c(c1)OCO3)[C@H](O)C2=O	0.5%	nt	nt	-11.4%	nt
